# Compound activity (PubChem)
# Compounds with a hit are over-represented: about 4.2% of the library has one in this group of screens.
# DAX1 inh = inhibitors of DAX1 repression of SF-1 activated StAR promoter; HEK293T StAR-luciferase reporter, SF-1/DAX-1 repression relief; inhibition, % at 6.8 µM; 370,000 compounds, 1.1% hits;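 active means inhibition above the mean over all tested compounds plus 3 SD, cut at about 3.6% in these data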;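 further: 0% = DAX-1 cells with DMSO and 100% = cells lacking DAX-1 with DMSO; higher inhibition means more luminescence from relief of DAX-1 repression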
# hcDAF-12 act = H. contortus DAF-12 activation, primary screen; HEK293 hcDAF-12 lit1-tk-luc reporter, luminescence; 0% DMSO, 100% Δ7-dafachronic acid; activation, % at 6.8 µM; 370,000 compounds, 1.4% hits;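 active means activation above the mean of all tested compounds plus 3 SD, cut at about 5.5% in these data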;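 further: 100% = response to 3 µM Δ7-dafachronic acid high control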
# Wnt bcat act = Wnt/beta-catenin pathway activation. Wnt/beta-catenin reporter cell assay, activator, plate reader. activation, % at 9.35 µM. 300,000 compounds, 1.2% hits. AID 743398; in the data active means activation above about 30%, passing the limit was not always enough;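 further: 0% = neutral control wells and 100% = positive control wells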
# esBAF inh = blocks esBAF chromatin remodeling in mouse ES cells; 350,000 compounds, 2% hits; Bmi1-luciferase knock-in reporter, 24 h; 100% = twice the neutral-well signal; reporter increase, % at 12.5 µM; AID 602393; in the data active means activation above about 40%;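 further: 0% = median of the plate's neutral control wells and 100% = double that signal; a rise in the Bmi1 reporter signal indicates esBAF inhibition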
# ssDAF12 agonist = S. stercoralis DAF-12 activation, primary screen; HEK293 ssDAF-12/GRIP1 lit1-tk-luc reporter, luminescence; % of 3 µM dafachronic acid response; activation, % at 6.8 µM; 370,000 compounds, 1% hits; AID 652126;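 active means activation above the mean over all tested compounds plus 3 SD, cut at about 0.9% in these data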;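 further: 0% = DMSO-only wells and 100% = 3 µM delta7-dafachronic acid wells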
# hgDAF-12 ag = agonists of H. glycines DAF-12 nuclear receptor. HEK293 GAL4-hgDAF12 UAS-luciferase reporter, agonist luminescence; normalized to butyrate control. activation, % at 6.8 µM. 370,000 compounds, 1.8% hits. AID 687014;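 active means activation above a cutoff set at the mean of all screened compounds plus 3 SD, cut at about 10% in these data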;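 further: 0% = DMSO wells and 100% = sodium butyrate wells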
# The depositor's hits bear a star; ? = inconclusive; · = not tested or not shown.
SMILES,DAX1 inh,hcDAF-12 act,Wnt bcat act,esBAF inh,ssDAF12 agonist,hgDAF-12 ag
O=C(N[C@@H]1CC[C@@H](CCNC(=O)C2CC2)O[C@H]1CO)c1ccncc1,·,·,·,0,·,·
CC(=O)NC(CC(=O)NNC(=O)COc1c(C)cccc1C)c1ccccc1 (stereo unspecified),-1,1,62*,·,-1,-1
COc1ccccc1NC(=O)CSCC(N)=O,1,3,0,-1,0,1
O=C(Nc1cccc(-c2ccc(N3CCOCC3)nn2)c1)c1ccc(Cl)cc1,3,0,-2,35,-1,4
O=C(/C=C(\Nc1ccc(F)cc1)c1ccccc1)c1ccccc1,1,0,?,·,-1,11*
COc1ccc(-c2nc(CN3CCCCC3c3cccnc3)c(C)o2)c(F)c1 (stereo unspecified),0,-1,-1,7,-1,12*
O=C1CCC(C(=O)OCC(=O)c2c[nH]c3ccccc23)=NN1,0,5.6*,-7,0,1,-1
COc1ccc(CC(N)c2csc(NC(=O)c3cc(C(C)(C)C)oc3C)n2)cc1 (stereo unspecified),-1,-1,-3,53*,-1,7
COc1ccccc1C(=O)Nc1ccc2nc3n(c(=O)c2c1)CCCC3,0,-1,2,18,-1,0
C[C@@H]1CN([C@H](C)CO)C(=O)c2cc(NC(=O)CCN3CCOCC3)ccc2O[C@H]1CN(C)C,·,·,·,-3,·,·
Cc1nn(C)cc1/C=N/NC(=S)Nc1ccccc1,3,3,40*,69*,0,7
CCCN1CCC2(CC1)NC(C(=O)O)Cc1c2[nH]c2ccccc12 (stereo unspecified),·,·,·,-3,·,·
NC(=O)c1ccccc1NC(=O)/C=C/c1cccc(Cl)c1,1,2,·,76*,-1,8
COc1ccc(OC(=O)c2c(C)nn(-c3ccccc3)c2C)cc1,1,3,29,71*,0,3
O=c1oc(-c2ccc(Br)cc2)nc2ccccc12,1,3,8,46*,0.9*,7
O=C1c2cccc3cccc(c23)C(=O)N1CC1CCCO1 (stereo unspecified),1,-1,2,4,-1,-2
Cc1ccccc1N1C(=O)CC2(CCCC2)CC1=O,1,0,0,6,1.1*,0
COC(=O)C(C)Nc1cccc(Br)c1 (stereo unspecified),0,0,0,-6,-2,-1
N#Cc1ccc(C(=O)NC2CCCCCCC2)cc1,2,5,2,53*,0,10
CCc1sc(C(=O)Nc2cccnc2)cc1Br,0,-2,9,50*,-1,7
N#C/C(=C\Nc1ccc2c(c1)OCCO2)c1nc(-c2ccccc2)cs1,1,2,-6,·,-2,-3
O=C(Nc1ccc(F)cc1)c1nc[nH]c1C(=O)O,1,0,0,-8,-1,2
Cc1cccc(NC(=O)c2ccc(S(=O)(=O)NCc3ccco3)cc2)n1,0,-1,-1,56*,-1,2
Cc1c(/C=C(\CC(=O)O)c2nc3ccccc3s2)cc(C#N)n1C,0,5.6*,1,·,-1,2
COc1ccc(NC(=O)N(C)C[C@H]2OCCCC[C@@H](C)Oc3ccc(NC(=O)NC(C)C)cc3C(=O)N([C@H](C)CO)C[C@H]2C)cc1,·,·,·,-3,·,·
SMILES,DAX1 inh,hcDAF-12 act,Wnt bcat act,esBAF inh,ssDAF12 agonist,hgDAF-12 ag
C[C@@H]1CN([C@H](C)CO)C(=O)c2cc(NC(=O)CCC(F)(F)F)ccc2O[C@@H](C)CCCCO[C@@H]1CN(C)S(=O)(=O)c1cccs1,·,·,·,-8,·,·
CC(=O)N1[C@H](C(=O)NCc2ccccc2F)[C@@H](CO)[C@@H]2Cn3c(ccc(-c4ccccc4)c3=O)[C@@H]21,·,·,·,-1,·,·
O=C(Nc1ccc2nc(-c3cccs3)[nH]c2c1)c1ccco1,-1,1,·,83*,-1,3
CNC[C@H]1OCCCC[C@@H](C)Oc2ccc(NC(=O)Nc3ccc(OC)cc3)cc2C(=O)N([C@H](C)CO)C[C@@H]1C,·,·,·,3,·,·
O=C(/C=C\Nc1ccc(Cl)cn1)c1ccc(Br)cc1,0,2,36*,·,-1,3
O=C1CCC[C@@H]2C[C@@]3(C[C@@H]4CCN1[C@H]24)Nc1cc(Cl)c(Cl)cc1NC3=NCc1ccccc1,1,2,9,74*,0,2
FC(F)Oc1ccccc1/C=N/n1cnc2ccccc21,0,3,?,·,-1,11*
CCc1ccc(NC(=O)c2cc(-c3ccco3)on2)cc1,-1,1,·,66*,-2,2
